DRD3 antagonist = qHTS of D3 Dopamine Receptor Antagonist: qHTS; D(3) dopamine receptor (Homo sapiens), P35462; D3R cells, DiscoveRx beta-arrestin luminescence, antagonist mode; hits give low values; max response, negative = inhibition, %; 2.5% of 360,000 active; in the data active = max response below about -50%; inconclusive = no clear call, values can overlap the other calls
Target sequence (P35462 whole entry, looked up): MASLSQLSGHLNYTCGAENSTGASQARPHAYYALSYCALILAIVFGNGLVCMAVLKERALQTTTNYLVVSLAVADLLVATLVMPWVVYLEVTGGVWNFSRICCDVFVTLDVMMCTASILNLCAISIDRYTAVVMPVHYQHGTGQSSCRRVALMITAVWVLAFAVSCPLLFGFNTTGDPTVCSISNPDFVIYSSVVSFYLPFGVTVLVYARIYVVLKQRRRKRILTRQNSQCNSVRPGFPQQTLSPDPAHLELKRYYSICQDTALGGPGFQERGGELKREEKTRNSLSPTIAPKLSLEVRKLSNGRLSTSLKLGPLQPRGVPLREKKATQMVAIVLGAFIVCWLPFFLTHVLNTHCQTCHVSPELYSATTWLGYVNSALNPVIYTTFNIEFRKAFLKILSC
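Cells plated overnight at 1500 cells/well, then exposed to library compounds with dopamine controls for 90 minutes at 37 degrees C. DiscoveRx reagent added for 30–60 minutes at room temperature; luminescence read, quantitative HTS format.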
D1 agonist = Allosteric Agonists of the Human D1 Dopamine Receptor: qHTS; activation, % at 2 µM; AID 504660, 2011; HEK293 T-REx D1 cells, calcium flux, agonist mode; 1% of 360,000 active; in the data active = activation above about 30%
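Agonism was scored from calcium flux recorded over 180 s (1 read/s) after pintool compound addition, following a 10-cycle baseline. Cells were inducible force-coupled HEK293 TREx D1, plated overnight at 30 C and loaded with no-wash calcium dye.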
DRD3 agonist = qHTS of D3 Dopamine Receptor Agonist: qHTS. D(3) dopamine receptor (Homo sapiens), P35462. D3R DiscoveRx beta-arrestin cells, luminescence, 90 min. max activation, %. 0.58% of 410,000 active; in the data active = max activation above about 30%
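Cells at 1500/well, incubated overnight, then treated with pinned compounds (dopamine as control) for 90 min at 37 degrees C. DiscoveRx reagent added for 30 - 60 minutes at room temperature; luminescence read.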
D1 antag = Antagonist of Human D 1 Dopamine Receptor: qHTS | D(1A) dopamine receptor (Homo sapiens), P21728 | 3.2% of 360,000 active | activity change, negative = inhibition, % at 10 µM | HEK293 TREx D1 cells, calcium flux, dopamine EC80; hits give low values; in the data active = activity change below about -30%
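Allosteric or orthosteric antagonism assessed as attenuation of the calcium response to EC80 dopamine, added 180 s after compound, in induced HEK293 Trex D1 cells loaded with no-wash calcium dye.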
D1 potentiator = Potentiators of Human D1 Dopamine Receptor: qHTS; 0.036% of 360,000 active; HEK293 TREx D1 cells, calcium flux, dopamine EC20 potentiation; potentiation, % at 10 µM; in the data active = potentiation above about 30%
Of the large screens only hits and unclear results are named; the others gave an inactive call; ! = not active in a repeat. Compounds with a hit are over-represented: about 6% of the library has one in this group of screens.

CCN(CC)c1cc2c(cc1F)c(=O)c(S(=O)(=O)c1cccc(C)c1)cn2C	none (no result: DRD3 antagonist)
CN1CCN(C2=C(Cl)C(=O)N(c3ccc(Cl)cc3)C2=O)CC1	DRD3 antagonist -83
Cc1cc(C)c2c(CN3CCN(C/C=C/c4ccccc4)CC3)cc(=O)oc2c1	DRD3 antagonist -64.2
CO/N=C(/C(=O)N[C@@H]1C(=O)N2C(C(=O)[O-])=C(C[n+]3ccn4ncccc43)CS[C@H]12)c1nsc(N)n1	none (no result: DRD3 antagonist, D1 agonist, D1 antag, D1 potentiator)
Cc1cn([C@H]2C[C@H](O)[C@@H](CNCc3ccc(-c4cc(Cl)ccc4C(F)(F)F)o3)O2)c(=O)[nH]c1=O	DRD3 antagonist -75 (no result: D1 agonist, D1 antag, D1 potentiator)
COc1ccc(C(=O)CSc2nc(-c3ccccn3)nc(C)c2Cl)cc1	DRD3 antagonist -60
CCN1CCN(c2cc(C)c3cc(NC(=O)/C=C/c4cccc(Cl)c4)ccc3n2)CC1	D1 antag -36 (no result: DRD3 antagonist)
CCN(c1ccccc1)S(=O)(=O)c1nnc(NC(=O)c2cccs2)s1	D1 antag -41 (no result: DRD3 antagonist)
COc1ccc(C(=O)c2[nH]c(N)c(C(=O)NCCc3c[nH]c4ccccc34)c2-c2ccc(Br)cc2)cc1	none (no result: D1 agonist, D1 antag, D1 potentiator)
CCCCC(CC)CNC(=O)c1cccs1 (configuration not stated)	D1 antag -62
CC(=O)Nc1ccc(S(=O)(=O)NNC(=O)COc2ccc(C(C)(C)C)cc2)cc1	none
O=C(/C=C/c1cn(CC(O)CN2CCCCCC2)c2ccccc12)c1ccccc1 (configuration not stated)	D1 agonist 54 (no result: DRD3 antagonist)
CC(C)CC(=O)Nc1nnc(S(=O)(=O)N2CCc3ccccc32)s1	D1 antag -46!
Clc1ccccc1CSc1nnc(C2CCNCC2)o1	none (no result: DRD3 antagonist)
COc1ccc(NC(=O)Cn2c(=O)oc3cc(S(=O)(=O)N4CCCC4)ccc32)cc1OC	none (no result: DRD3 antagonist)
COC(=O)c1cc(=O)n(CCc2ccccc2)c(=Nc2ccc(F)cc2)s1	none
O=S(=O)(O)O	none (no result: DRD3 antagonist, D1 agonist, D1 antag, D1 potentiator)
COc1ccc(CCNC(=O)C(=O)NCC2OCCN2S(=O)(=O)c2ccc(OC)cc2)cc1 (configuration not stated)	D1 antag -35.1
CCN1C(=O)c2ccccc2S(=O)c2ccc(C(=O)NCc3ccc(C)cc3)cc21 (configuration not stated)	none (no result: DRD3 antagonist)
COC(=O)c1ccccc1NC(=O)NC1CCN(Cc2ccccc2)CC1	DRD3 antagonist -92.7
Cc1ccc(NC(=O)C2CCN(c3nc4ccccc4nc3C(F)(F)F)CC2)cc1F	none (no result: DRD3 antagonist)
COc1cccc2cc(-c3nc4sc5c(c4c(=O)[nH]3)CCC(C(C)(C)C)C5)c(=O)oc12 (configuration not stated)	none (no result: DRD3 antagonist)
CC(O)c1cccc(NC(=O)CCCc2ccccc2)c1 (configuration not stated)	none
O=C(CCC(=O)CCN1CCCCC1)CCN1CCCCC1	DRD3 antagonist -67
Cc1ccc(-c2nnc(Nc3ccc(C(=O)N(C)C)cc3)c3ccccc23)cc1S(=O)(=O)N(C)C	none (no result: DRD3 antagonist)
Fc1ccc(CNCCCSc2nnnn2-c2ccccc2)cc1	D1 agonist 161, D1 antag -43 (no result: DRD3 antagonist)
Cc1ccc(Cc2nc3ccccc3nc2SCC(=O)N2CCc3ccccc32)cc1	none (no result: DRD3 antagonist)
Cc1ccc(-c2cn3c(=O)cc(C)[nH]c3n2)cc1	D1 antag -40.0
Cc1cc(NS(=O)(=O)c2ccccc2)c(C)c(Cl)c1O	D1 agonist 43.9
CC1CCC(C(C)C)C(OCC(O)CNC(C)c2ccccc2)C1 (configuration not stated)	D1 agonist 33
CCC12CN(S(=O)(=O)c3ccc(C)cc3)CC(CC)(CN(S(=O)(=O)c3ccc(C)cc3)C1)C2=O	none
O=C(O)C(=O)/C(=C\c1cccc2ccccc12)c1ccc2ccccc2n1	D1 agonist 31.3
c1ccc(-c2n[nH]c(-c3ccccc3)c2-c2nc3ccccc3[nH]2)cc1	DRD3 antagonist -56
COc1nccnc1NS(=O)(=O)c1ccc(N=Cc2c(C)[nH]n(-c3ccc(C)c(C)c3)c2=O)cc1	DRD3 antagonist -59.7
CCN1CCN(Cc2c(O)ccc3c2O/C(=C\c2ccc(C)cc2)C3=O)CC1	none
Fc1ccc(-c2n[nH]c(=S)n2Cc2ccccc2)cc1	none
CC1(C)CC(=O)c2cc(OCC(=O)N3CCCCCC3)ccc2O1	DRD3 antagonist -71.0
